For 13 molecules, growth results are on record in PubChem BioAssay (NCI).

Some test systems named below: DU-145 prostate; K-562 leukemia; MALME-3M melanoma; MDA-MB-231 breast; RXF 393 renal; SF-268 CNS; SF-295 CNS; SF-539 CNS; UACC-257 melanoma; M14 melanoma.
What all share (assay): NCI-60 one-dose screen, 48 h (100 = growth as untreated, 0 = no growth, -100 = all killed)
Common to all, as to conditions: 10 µM unless noted

Where “and” joins values, the source holds several entries; their conditions need not be identical. Equal values may be shown once. About 83,000 compounds went through this panel and 20% of them were active in at least one assay; those are over-represented in the sample as a whole.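 Negative percent growth values reflect cell death: -40 means 40% of the cells present at the start died, and -100 means all died.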 Calls of active or inactive are those of the source. Rule for the calls: active = growth percent below 10; inactive = the rest.

With `COc1cc2nc3cc([N+](=O)[O-])ccc3c(NCCNCC(C)(C)O)c2cc1OC`, the growth in the experiment on DU-145 prostate was -8.55% (active); with K-562 leukemia, 1.28% (active); with MALME-3M melanoma it was -74.4% (active); in the experiment with MDA-MB-231 breast it was -28.5% (active); in the experiment with RXF 393 renal, -47.3% (active); with SF-268 CNS it was -10.8% (active). Further, the growth was 16.4% (inactive) with SF-295 CNS, -20.8% (active) in the experiment on SF-539 CNS, -61.8% (active) in the experiment on UACC-257 melanoma and -75.7% (active) with M14 melanoma.
Regarding `O=C(N=Nc1c(O)[nH]c2ccccc12)Nc1ccc(Br)cc1`, the growth in the experiment on DU-145 prostate was 93.3% (inactive); in the experiment with K-562 leukemia it was 79% (inactive); in the experiment with MALME-3M melanoma, 86.1% (inactive); in the experiment on MDA-MB-231 breast it was 110% (inactive); in the experiment on RXF 393 renal, 82.4% (inactive); in the experiment with SF-268 CNS it was 86.2% (inactive). Also, the growth in the experiment with SF-295 CNS was 93% (inactive); with SF-539 CNS it was 83.6% (inactive); in the experiment on UACC-257 melanoma, 115% (inactive); with M14 melanoma, 89.8% (inactive).
With `O=C(CN1C(=O)S/C(=C\C(Cl)=C\c2ccccc2)C1=O)NCCCn1ccnc1`, the growth was 31.5% (inactive) with DU-145 prostate; 5.22% (active) in the experiment on K-562 leukemia; 25.4% (inactive) in the experiment with MALME-3M melanoma; 21.5% (inactive) in the experiment on MDA-MB-231 breast; -25.9% (active) in the experiment with RXF 393 renal; 86.7% (inactive) in the experiment on SF-268 CNS. The growth with SF-295 CNS is 79.8% (inactive); in the experiment with SF-539 CNS, 15.2% (inactive); in the experiment on UACC-257 melanoma, 75.1% (inactive); in the experiment on M14 melanoma it was 21.3% (inactive).
Turning to `CCOC(=O)c1cnn(-c2ccc(S(N)(=O)=O)cc2)c1N`, the growth in the experiment with DU-145 prostate is 132% (inactive); in the experiment on K-562 leukemia it was 87.7% (inactive); with MALME-3M melanoma it was 104% (inactive); in the experiment on MDA-MB-231 breast, 111% (inactive); in the experiment with RXF 393 renal, 95.9% (inactive); in the experiment on SF-268 CNS, 161% (inactive). Besides, the growth in the experiment on SF-295 CNS was 110% (inactive); with SF-539 CNS, 101% (inactive); in the experiment with UACC-257 melanoma it was 96.1% (inactive); in the experiment with M14 melanoma it was 98.9% (inactive).
Take `O=S(=O)(O)c1ccc(N=Nc2ccc(N=Nc3cccc4ccccc34)c(S(=O)(=O)O)c2)cc1`: the growth with DU-145 prostate is 109% (inactive); with K-562 leukemia, 104% (inactive); with MALME-3M melanoma, 107% (inactive); with MDA-MB-231 breast it was 80.3% (inactive); with RXF 393 renal, 119% (inactive); in the experiment on SF-268 CNS, 106% (inactive). For the same molecule, the growth in the experiment on SF-295 CNS was 106% (inactive); in the experiment with SF-539 CNS, 102% (inactive); in the experiment on UACC-257 melanoma, 107% (inactive); in the experiment on M14 melanoma, 99.5% (inactive).
As to `c1ccc(-c2cc(-c3cc(-c4ccccc4)on3)no2)cc1`, the growth with DU-145 prostate is 9.62% (active); in the experiment on K-562 leukemia it was 77.7% (inactive); in the experiment with MALME-3M melanoma, 114% (inactive); in the experiment with MDA-MB-231 breast, 105% (inactive); in the experiment with RXF 393 renal, 74.8% (inactive); in the experiment with SF-268 CNS, 90.1% (inactive). Moreover, the growth in the experiment with SF-295 CNS is 82.2% (inactive); in the experiment on SF-539 CNS, 91.3% (inactive); with UACC-257 melanoma, 79.6% (inactive); in the experiment with M14 melanoma it was 109% (inactive).
Turning to `O=C1Nc2ccccc2/C1=C/c1cccn1CCCCCn1c2ccccc2c(=O)c2ccccc21`, the growth in the experiment with DU-145 prostate is 97.9% (inactive); in the experiment on K-562 leukemia, 52.1% (inactive); in the experiment on MALME-3M melanoma it was 84.5% (inactive); in the experiment with MDA-MB-231 breast it was 69.3% (inactive); with RXF 393 renal it was 89.2% (inactive); in the experiment with SF-268 CNS, 83.3% (inactive). Also, the growth in the experiment on SF-295 CNS was 93.1% (inactive); in the experiment with SF-539 CNS it was 94.2% (inactive); in the experiment on UACC-257 melanoma, 106% (inactive); in the experiment with M14 melanoma, 73.3% (inactive).
As for `COCCOc1cc2ncnc(N3CCN(S(=O)(=O)c4ccccc4Cl)CC3)c2cc1OCCOC`, the growth in the experiment with DU-145 prostate was 91.2% (inactive); with K-562 leukemia it was 41.3% (inactive); in the experiment with MALME-3M melanoma it was 67.9% (inactive); in the experiment on MDA-MB-231 breast, 74.8% (inactive); with RXF 393 renal, 83.9% (inactive); in the experiment on SF-268 CNS, 86.2% (inactive). Besides, the growth with SF-295 CNS is 82.7% (inactive); in the experiment with SF-539 CNS, 88.8% (inactive); with UACC-257 melanoma, 83.5% (inactive); with M14 melanoma it was 71.9% (inactive).
Regarding `CCN1C(=O)N(c2ccccc2)C2NC(=S)N(/N=C/C=C/c3ccccc3)C21` (stereo not given), the growth in the experiment on DU-145 prostate is 8.79% (active); in the experiment on K-562 leukemia it was 8.8% (active); in the experiment with MALME-3M melanoma it was 45.8% (inactive); in the experiment with MDA-MB-231 breast it was 15.7% (inactive); with RXF 393 renal it was 9.01% (active); in the experiment with SF-268 CNS it was 31.9% (inactive). Also, the growth in the experiment on SF-295 CNS was 2.91% (active); in the experiment with SF-539 CNS, -27% (active); in the experiment on UACC-257 melanoma it was 39.5% (inactive); in the experiment on M14 melanoma it was 0.94% (active).
Regarding `COc1cc(CNC(=O)CCCC/C=C/C(C)C)ccc1O`, the growth with DU-145 prostate was 112% (inactive) and 120% (inactive); with K-562 leukemia, 84.1% (inactive) and 93.3% (inactive); in the experiment on MALME-3M melanoma it was 154% (inactive) and 95.6% (inactive); in the experiment with MDA-MB-231 breast it was 85.1% (inactive) and 83.3% (inactive); in the experiment with RXF 393 renal, -46.1% (active) and 98.6% (inactive); with SF-268 CNS it was 84.9% (inactive) and 91.6% (inactive). Also, the growth with SF-295 CNS is 128% (inactive) and 107% (inactive); in the experiment on SF-539 CNS it was 95.6% (inactive) and 90.7% (inactive); in the experiment on UACC-257 melanoma, 119% (inactive) and 112% (inactive); in the experiment on M14 melanoma, 117% (inactive) and 99.5% (inactive).
`CC(C)(C)c1cc(C(C)(C)c2ccccc2)cc(Cc2cc(C(C)(C)c3ccccc3)cc(C(C)(C)C)c2O)c1O`: the growth is 123% (inactive) with DU-145 prostate; 48% (inactive) in the experiment on K-562 leukemia; 97.4% (inactive) in the experiment on MALME-3M melanoma; 105% (inactive) in the experiment on MDA-MB-231 breast; 95.5% (inactive) in the experiment with RXF 393 renal; 98.4% (inactive) with SF-268 CNS. Moreover, the growth was 116% (inactive) in the experiment with SF-295 CNS, 101% (inactive) with SF-539 CNS, 105% (inactive) with UACC-257 melanoma and 116% (inactive) in the experiment with M14 melanoma.
`COc1ccccc1/C=C1\COc2ccc(O)c(O)c2C1=O`: the growth with DU-145 prostate was 5.75% (active); with K-562 leukemia it was 2.89% (active); with MALME-3M melanoma it was 6.18% (active); with MDA-MB-231 breast, 17.4% (inactive); with RXF 393 renal it was 36.6% (inactive); in the experiment on SF-268 CNS, 32% (inactive). For the same molecule, the growth is 90.8% (inactive) in the experiment on SF-295 CNS, -23.5% (active) in the experiment with SF-539 CNS, 33.6% (inactive) with UACC-257 melanoma and 29% (inactive) with M14 melanoma.
As for `O=C(Nc1ccc2ncsc2c1)c1csc(Nc2ccc3[nH]ncc3c2)n1`, the growth with DU-145 prostate is 35.5% (inactive); in the experiment with K-562 leukemia, 28.1% (inactive); in the experiment with MALME-3M melanoma, 57.1% (inactive); in the experiment with MDA-MB-231 breast, 62.9% (inactive); with RXF 393 renal, 13.9% (inactive); in the experiment with SF-268 CNS, 55.8% (inactive). For the same molecule, the growth in the experiment on SF-295 CNS is 25.5% (inactive); with SF-539 CNS, 22.9% (inactive); in the experiment with UACC-257 melanoma it was 63.8% (inactive); in the experiment with M14 melanoma, 25.2% (inactive).
